Screening results (PubChem)
Rab9 prom act = activates the Rab9 promoter; Huh7 Rab9 promoter-luciferase reporter, luminescence, 24 h; Potency, µM (top dose mostly 9.22 µM), inactives show top-dose activation, negative = inhibition, usual class: activators; hit rate 2.8% among 320,000; AID 485297; also: % of control where 0% means no effect; nearly all actives have a fitted effect of over 60% in size
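Luminescence from Amplite-detected luciferase (10 minutes, ambient) reports Rab9 promoter activation. Before that, stable Rab9-luciferase Huh7 cells (1500/well, reduced-serum OP-MEM I plus 10% FBS) were exposed to compound for 24 hours at 37C.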
NPC1 promoter act = NPC1 promoter activation; hit rate 2.4% among 320,000; Huh7 NPC1 promoter luciferase reporter, 24 h; Potency, µM (highest dose often 9.22 µM), for inactives: at the highest dose activation, actives largely listed as activators; AID 485313; also: % of control where 0% means no effect; nearly all actives have a fitted effect of over 60% in size
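Stable NPC1-promoter luciferase Huh7 line; cpd (DMSO) 24 h, 37 °C, 5% CO2; Amplite luciferase reagent 10 min RT; luminescence readout. qHTS format.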
SMN2 splice enh = increases expression of the SMN2 splice variant; HEK293 SMN2-luciferase splicing reporter, luminescence, 30-36 h; Potency, µM (highest dose often 46.1 µM), for inactives: top-dose activity change, positive = activation, usual class: activators; hit rate 2.8% among 210,000; also: % of control where 0% means no effect; nearly all actives have a fitted effect of over 55% in size
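HEK293 cells carry an SMN2 […]–luciferase reporter in which exon 7 inclusion puts luciferase in frame. Cells were plated 10-12 h before compound addition, then incubated 30-36 h at 37C. ONE-Glo luminescence was read; sodium butyrate at 4.5 mM final served as control.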
ELG1 genotox = induces genotoxicity in HEK293T cells with luciferase-tagged ELG1; Potency, µM (series often up to 46 µM), for inactives: at the highest dose activity change, positive = activation, most hits filed as activators; AID 504466; hit rate 1.3% among 330,000; HEK293T ELG1-luciferase reporter, luminescence, 16 h; also: % of control where 0% means no effect; nearly all actives have a fitted effect of over 60% in size
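Quantitative HTS format in 1536-well plates. HEK293T ELG1-luciferase reporter cells receive test compound and are incubated 16 hr at 37 °C, 5% CO2; ONE-Glo added, 30 min room temperature, then luminescence read.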
FLuc modulator = inhibits or activates purified firefly luciferase, miR-21 counter-screen. P08659. purified FLuc, Km substrates, luminescence inhibition. Potency, µM (highest dose often 57.5 µM), for inactives: top-dose activity change, negative = inhibition, most hits filed as inhibitors. hit rate 6.9% among 360,000. AID 588342;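 also: plate controls were vehicle for no effect and reference inhibitor for full effect; nearly all actives have a fitted effect of over 55% in size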
Target sequence (P08659 whole entry, looked up): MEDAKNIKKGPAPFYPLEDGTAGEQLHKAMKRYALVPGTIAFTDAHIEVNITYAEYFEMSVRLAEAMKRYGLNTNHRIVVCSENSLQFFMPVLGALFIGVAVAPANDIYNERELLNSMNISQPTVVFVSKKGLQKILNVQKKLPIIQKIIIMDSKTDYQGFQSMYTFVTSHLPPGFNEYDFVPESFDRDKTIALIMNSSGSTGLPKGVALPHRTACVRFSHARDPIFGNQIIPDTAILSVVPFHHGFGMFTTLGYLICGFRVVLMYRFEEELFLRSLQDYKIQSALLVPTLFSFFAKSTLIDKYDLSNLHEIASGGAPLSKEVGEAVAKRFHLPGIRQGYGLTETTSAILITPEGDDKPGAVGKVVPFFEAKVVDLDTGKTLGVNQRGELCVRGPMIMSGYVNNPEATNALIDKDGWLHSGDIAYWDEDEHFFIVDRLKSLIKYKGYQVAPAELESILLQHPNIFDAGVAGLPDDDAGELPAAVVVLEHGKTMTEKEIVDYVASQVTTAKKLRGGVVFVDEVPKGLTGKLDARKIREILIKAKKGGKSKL
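Purified P. pyralis luciferase (10nM final) with 10uM D-luciferin and 10uM ATP (Km levels) in 50mM Tris acetate pH 7.5, 10mM Mg acetate, 0.01% Tween-20, 0.05% BSA; qHTS 6-point titration, ~60 µM downward; luminescence read.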
ELG1 repair inh = ELG1-dependent DNA repair inhibition | Potency, µM (series often up to 46.1 µM), inactives show at the highest dose activity change, negative = inhibition, usual class: inhibitors | HEK293T ELG1-luciferase reporter, luminescence, 16 h; DNA damage induced by 5-fluorouridine | hit rate 2.3% among 330,000; also: % is scaled to controls: 0 for no effect and ±100 for the full control effect; nearly all actives have a fitted effect of over 55% in size
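Step one: seed 2,000 cells per well. Step two: pin-transfer compound or DMSO alongside 5-fluorouridine. Step three: incubate 16 hr, 37 °C, 5% CO2. Step four: add ONE-Glo, wait 30 min, read luminescence.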
* hit, by the source's call. Shown are actives, neighbours in structure and some others; about 9.3% of the full set was active somewhere. Calls follow the shape of the dose curve; as a rule, active = well fitted curve in the direction sought with a large enough effect; inconclusive = small, poorly fitted or top-dose-only effect, or another doubt; inactive = no such curve, though single readings can be large; an effect the other way counts as inactive or inconclusive. Potency is read from the fitted curve at half-maximal effect.

Cc1cccc(C)c1Nc1c(-c2ccc(N3CCOCC3)cc2)nc2cnccn12 was read as Rab9 prom act -2.4%, NPC1 promoter act -1.7%, ELG1 genotox 5.4%, FLuc modulator inconclusive and ELG1 repair inh -0.9%.
For O=C(CSc1nnc(NC(=O)C2CCC2)s1)NC1CC1 the results were Rab9 prom act -8.3%, NPC1 promoter act -2.6%, SMN2 splice enh 0.0%, ELG1 genotox 0.0%, FLuc modulator 1.7% and ELG1 repair inh 6.5%.
For CCOC(=O)C1CCN(C(=O)CCc2c(C)nc3cc(-c4ccccc4)nn3c2C)CC1 the results were Rab9 prom act 3.4%, NPC1 promoter act -3.6%, SMN2 splice enh -16.9%, ELG1 genotox -3.7%, FLuc modulator inconclusive and ELG1 repair inh -0.3%.
Screening COc1ccc(-c2c(C#N)c(N)nc(Sc3ccc(Cl)cc3)c2C#N)cc1 returned Rab9 prom act -6.3%, NPC1 promoter act -11.5%, ELG1 genotox 4.0%, FLuc modulator -0.4% and ELG1 repair inh inconclusive.
For O=C(Nc1nnc(S(=O)(=O)N2CCCC2)s1)c1ccccc1Cl the results were Rab9 prom act 0.7%, NPC1 promoter act -1.0%, ELG1 genotox -1.3%, FLuc modulator 4.78µM* and ELG1 repair inh 13.3%.
`COc1cccc(CC(=O)Nc2ccc3c(c2)OC2(CCCC2)O3)c1` gave Rab9 prom act 21.6%, NPC1 promoter act 16.8%, ELG1 genotox 3.2%, FLuc modulator 13.5µM* and ELG1 repair inh inconclusive.
For Cc1cc2oc(=O)c(CC(=O)NCCc3ccccc3)c(C)c2c2occ(C(C)(C)C)c12 the results were SMN2 splice enh -3.5% and FLuc modulator inconclusive.
`CCOC(=O)C1CCCCN1C(=O)c1oc2c(Cl)cc(C)cc2c1C` (configuration not stated) gave Rab9 prom act 4.1%, NPC1 promoter act 2.4%, ELG1 genotox -1.2%, FLuc modulator 12µM* and ELG1 repair inh -0.7%.
Screening Cc1[nH]n(-c2cccc([N+](=O)[O-])c2)c(=O)c1-c1ccccc1 returned Rab9 prom act -5.5%, NPC1 promoter act 1.8%, SMN2 splice enh -8.4%, ELG1 genotox 8.7%, FLuc modulator inconclusive and ELG1 repair inh -19.0%.
`O=C(CSc1nnc(NC(=O)c2ccccc2F)s1)NC1CC1` gave Rab9 prom act inconclusive, NPC1 promoter act inconclusive, ELG1 genotox 23.3%, FLuc modulator 15.1µM* and ELG1 repair inh inconclusive.
For Cn1c(=O)n(CCc2ccccc2)c(=O)c2c1nc1n2CCCN1CCc1ccccc1 the results were Rab9 prom act 1.6%, NPC1 promoter act -2.8%, SMN2 splice enh 2.7%, ELG1 genotox -25.8%, FLuc modulator 2.3% and ELG1 repair inh 23.1µM*.
Cc1cc(C)n(-c2ncc(C#N)cn2)n1 was read as Rab9 prom act 0.6%, NPC1 promoter act -2.0%, SMN2 splice enh 5.0%, ELG1 genotox 2.4%, FLuc modulator -2.2% and ELG1 repair inh 6.0%.
CC1CCN(C(=O)Cn2nnc(-c3ccccc3)n2)CC1 was read as Rab9 prom act inconclusive, NPC1 promoter act 24.0%, ELG1 genotox inconclusive, FLuc modulator -17.1% and ELG1 repair inh inconclusive.
For COc1ccc(OC)c(-c2csc(NC(=O)Cc3ccccc3)n2)c1 the results were Rab9 prom act 2.7%, NPC1 promoter act -0.6%, ELG1 genotox -20.1%, FLuc modulator 10.7µM* and ELG1 repair inh -24.3%.
COc1ccccc1N1CCN(C(=O)c2nc(SC)ncc2Cl)CC1 was read as SMN2 splice enh -12.3% and FLuc modulator 0.7%.
`O=C(c1cn(-c2ccccc2)nc1-c1ccc(Cl)cc1)N1CCOCC1` gave Rab9 prom act -2.0%, NPC1 promoter act -1.2%, SMN2 splice enh 18.2%, ELG1 genotox -0.8%, FLuc modulator inconclusive and ELG1 repair inh -5.0%.
For CC(=O)Nc1ccc(/C(C)=N/Nc2nc(Nc3ccccc3)nc(N3CCOCC3)n2)cc1 the results were Rab9 prom act -3.3%, NPC1 promoter act -1.2%, ELG1 genotox -2.5%, FLuc modulator 16.9µM* and ELG1 repair inh 6.51µM*.
`O=c1c2ccccc2[nH]c2ccc(F)cc12` gave Rab9 prom act -3.8%, NPC1 promoter act -3.7%, ELG1 genotox -6.0%, FLuc modulator 1.0% and ELG1 repair inh inconclusive.
For COc1ccc(C)cc1NC(=O)CCc1c(C)nn(-c2ccc(N3CCCCC3)nn2)c1C the results were Rab9 prom act inconclusive, NPC1 promoter act inconclusive, ELG1 genotox 4.4%, FLuc modulator 12µM* and ELG1 repair inh inconclusive.
For COc1cc(CC(=O)OCC(=O)Nc2sccc2C(N)=O)cc(OC)c1OC the results were Rab9 prom act -5.7%, NPC1 promoter act -16.9%, SMN2 splice enh -37.4%, ELG1 genotox -9.0%, FLuc modulator -6.0% and ELG1 repair inh 7.3µM*.
Screening CSCCC(NC(=O)c1ccc(C(C)(C)C)cc1)C(=O)OCC(=O)N1CCCC1=O (configuration not stated) returned Rab9 prom act -0.7%, NPC1 promoter act -1.0%, ELG1 genotox 0.2%, FLuc modulator 21.3µM* and ELG1 repair inh inconclusive.
Screening COc1ccc(C(=O)c2sc(Nc3ccccc3)nc2C)cc1 returned Rab9 prom act -4.4%, NPC1 promoter act 1.1%, ELG1 genotox -0.4%, FLuc modulator inconclusive and ELG1 repair inh -4.7%.
CCOc1cccc(C(=O)Nc2ccc3oc(-c4cccnc4)nc3c2)c1 was read as Rab9 prom act 1.3%, NPC1 promoter act 1.4%, SMN2 splice enh -5.3%, ELG1 genotox -1.3%, FLuc modulator inconclusive and ELG1 repair inh 18.3µM*.
Screening O=C(CSc1nc(Nc2ccccc2)nc(N2CCOCC2)n1)Nc1ccc([N+](=O)[O-])cc1 returned Rab9 prom act -3.5%, NPC1 promoter act -1.7%, SMN2 splice enh 24.7%, ELG1 genotox -19.8%, FLuc modulator 1.4% and ELG1 repair inh inconclusive.
`COc1ccc(S(=O)(=O)NC2CC3CCC2C3)cc1Cl` (configuration not stated) gave Rab9 prom act -0.8%, NPC1 promoter act -2.2%, ELG1 genotox -1.4%, FLuc modulator 4.3% and ELG1 repair inh 21.5%.
CCOc1ccccc1NC(=O)CCc1c(C)nn(-c2ccc(N3CCCCC3)nn2)c1C was read as Rab9 prom act 21.0%, NPC1 promoter act 2.9%, ELG1 genotox -5.5%, FLuc modulator 10.7µM* and ELG1 repair inh inconclusive.
Screening COc1ccc(NC(=O)CCc2c(C)nn(-c3ccc(N4CCOCC4)nn3)c2C)cc1Cl returned FLuc modulator 21.3µM*.
